Data published in PubChem BioAssay (Tox21).
Inconclusive results are not listed. Calls of active or inactive are those of the source. Unless noted, calls come from the whole dose curve; as a rule, active = well fitted curve in the direction sought with a large enough effect in the repeat runs; inconclusive = weak or mixed curves; inactive = no such curve, though single readings can be large; an effect the other way counts as inactive or inconclusive.

Columns and labels:
[1] = qHTS assay to identify small molecule antagonists of the estrogen related receptor (ERR) signaling pathway from Tox21 library - cell viability counter screen (AID 1224834); note: nearly all actives have a fitted effect of over 30% in size; note: potency is the fitted concentration of half-maximal effect
Outline: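 In this quantitative HTS format, ERR cells receive compounds in DMSO and are incubated for 17.5 h at 37 C. Live-cell protease activity is then detected with CellTiter-Fluor.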

[2] = target: Luciferin 4-monooxygenase (Photinus pyralis) (UniProt P08659); test: qHTS assay to identify small molecule inhibitors of firefly luciferase (AID 1224835); note: nearly all actives have a fitted effect of over 25% in size; note: potency is the fitted concentration of half-maximal effect
Outline: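 Biochemical qHTS: compounds run as interplate titrations against purified firefly enzyme, with D-luciferin and ATP each at its KM concentration. Light output recorded by CCD imaging.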

[3] = qHTS assay to identify small molecule agonists of the constitutive androstane receptor (CAR) signaling pathway - cell viability counter screen (AID 1224836); note: nearly all actives have a fitted effect of over 45% in size
Outline: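 Using CellTiter-Fluor, viability of HepG2 cells harbouring hCAR and CYP2B6-2.2kb was measured following 23 h incubation with a 15-concentration compound series plus PK11195 (0.75 uM final).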

[4] = target: Nuclear receptor subfamily 1 group I member 3 (Homo sapiens) (UniProt Q14994); test: qHTS assay to identify small molecule antagonists of the constitutive androstane receptor (CAR) signaling pathway (AID 1224838); note: nearly all actives have a fitted effect of over 40% in size; note: potency is the fitted concentration of half-maximal effect
Outline: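 CITCO-stimulated (50 nM final) HepG2 cells stably transfected with hCAR and CYP2B6-2.2kb luciferase were exposed to compounds at 15 concentrations for 24 h at 37 C/5% CO2. A luciferase reagent was added and luminescence recorded after 30 min.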

[5] = target: Nuclear receptor subfamily 1 group I member 3 (Homo sapiens) (UniProt Q14994); test: qHTS assay to identify small molecule agonists of the constitutive androstane receptor (CAR) signaling pathway (AID 1224839); note: nearly all actives have a fitted effect of over 15% in size; note: potency is the fitted concentration of half-maximal effect;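 for activation: HepG2 cells stably carrying human CAR and a CYP2B6 luciferase reporter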
Outline: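 Double-stable HepG2 cells (hCAR, CYP2B6-2.2kb) seeded 4 h before compound addition. Exposure 24 h with 0.75 uM PK11195 final. Luciferase detected by ONE-Glo.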

[6] = qHTS assay to identify small molecule antagonists of the estrogen related receptor signaling pathway with the pleiotropic PPARgamma coactivator (PGC) from Tox21 10K library - cell viability counter screen (AID 1224840; active = well fitted cell-killing curve with a large enough effect in the repeat runs, not every such curve was filed as active; note: nearly all actives have a fitted effect of over 40% in size)
Outline: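 Viability counter screen, PGC/ERR cells: 17.5 h compound exposure at 37 C, CellTiter-Fluor fluorescence endpoint.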

[7] = target: Thyrotropin receptor (Homo sapiens) (UniProt P16473); test: qHTS assay to identify small molecule agonists of the thyroid stimulating hormone receptor (TSHR) signaling pathway (AID 1224843; calls by dose curve; note: nearly all actives have a fitted effect of over 45% in size)
Outline: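 Agonist-mode screen: TSHR HEK293 cells received test chemicals for half an hour at room temperature, then HTRF cAMP detection reagents for one hour prior to fluorescence measurement. Each chemical ran as a 15-concentration series, triplicated.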

[8] = qHTS assay to identify small molecule agonists of the hypoxia (HIF-1) signaling pathway (AID 1224846; active = well fitted activation curve with a large enough effect in the signal ratio in the repeat runs, not every such curve was filed as active; the % refers to the signal ratio)
Outline: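 In ME-180 cells bearing an HRE-bla construct, 17 h treatment with DMSO-dissolved compounds at 37C was followed by CCF4-AM loading to quantify reporter induction.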

[9] = qHTS RealTime-Glo MT Cell Viability Assay in HepG2 cells - 24 hour (AID 1224867); note: nearly all actives have a fitted effect of over 50% in size
Outline: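 qHTS, HepG2, 600 cells/well, RealTime-Glo (NanoLuc + prosubstrate) added with cells; 5 h preincubation; DMSO compound addition; 37 C; luminescence at 0/8/16/24/32/40 h.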

[10] = qHTS RealTime-Glo MT Cell Viability Assay in HEK293 cells - 32 hour (AID 1224868); note: nearly all actives have a fitted effect of over 50% in size; note: potency is the fitted concentration of half-maximal effect
Outline: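 Assay medium contained NanoLuc luciferase plus cell-permeant prosubstrate, added with HEK293 cells at 600 cells/well. After 5 h at 37 C/5% CO2 compounds were added; plates stayed at 37 C for 40 h with serial luminescence reads.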

[11] = A CellTox Green Cytotoxicity Assay to monitor cytotoxicity in HEK293 cells - 0 hour (AID 1224869); note: nearly all actives have a fitted effect of over 50% in size; note: potency is the fitted concentration of half-maximal effect
Outline: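 Homogeneous no-lysis format: HEK293 cell suspension mixed with CellTox Green reagent, seeded, incubated 5 h at 37 C/5% CO2, then dosed by pintool with compound in DMSO.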

[12] = qHTS RealTime-Glo MT Cell Viability Assay in HepG2 cells - 40 hour (AID 1224870); note: nearly all actives have a fitted effect of over 50% in size
Outline: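 HepG2 cells (600/well) mixed with RealTime-Glo MT reagent, settled 5 h at 37 C/5% CO2 before compound addition. Nonlytic NanoLuc luminescence from viable-cell prosubstrate reduction read repeatedly during 40 h treatment at 37 C.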

[13] = qHTS assay to identify small molecule antagonists of the estrogen related receptor signaling pathway with the pleiotropic PPARgamma coactivator (PGC) from Tox21 10K library (AID 1224841; call rule not given here; note: potency is the fitted concentration of half-maximal effect)
Outline: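 In the PGC/ERR line, DMSO solutions of test chemicals are pin-delivered to 2,000 cells/well six hours after dispensing. Following eighteen hours' incubation, One-Glo reagent is added and luminescence recorded.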

[14] = qHTS assay to identify small molecule agonists of the estrogen related receptor signaling pathway with the pleiotropic PPARgamma coactivator (PGC) from Tox21 10K library (AID 1224842); note: nearly all actives have a fitted effect of over 15% in size
Outline: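 PGC/ERR reporter cell line, 2,000 cells per well, incubated 6 h at 37 C before 23 nL compound in DMSO was added. After 18 h at 37 C, One-Glo luminescence read following 30 min at room temperature.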

[15] = qHTS assay to identify small molecule agonists of H2AX (AID 1224845; active = well fitted activation curve with a large enough effect in the signal ratio in the repeat runs, not every such curve was filed as active; the % refers to the signal ratio)
Outline: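 Wild-type CHO-K1 cells, plated overnight, exposed 3hr at 37C to 15 concentrations (0.76% DMSO final). Lysed, then HTRF anti-pH2AX (S139) cryptate and anti-H2AX-d2 antibodies, 24 hr room temperature; 665/620 nm emission read.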

[16] = qHTS assay to identify small molecule agonists of H2AX - cell viability counter screen (AID 1224847; calls by dose curve; note: top concentration of the series differs between compounds; nearly all actives have a fitted effect of over 30% in size)
Outline: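 Quantitative HTS viability measurement: CHO-K1 wild-type cells in serum (10% FBS) medium, short 3 hr drug exposure at 37C with 0.76% DMSO, CellTiter-Glo luminescent detection.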

[17] = qHTS assay to identify small molecule antagonists of the estrogen related receptor (ERR) signaling pathway from Tox21 library (AID 1224848); note: nearly all actives have a fitted effect of over 50% in size; note: potency is the fitted concentration of half-maximal effect
Outline: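 Quantitative high-throughput format: ERR reporter cells (2,000/well) pre-incubated 6 h, treated 18 h at 37 C with compounds in DMSO alongside positive and negative controls, then read by ONE-Glo luminescence.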

[18] = qHTS assay to identify small molecule agonists of the estrogen related receptor (ERR) signaling pathway from Tox21 library (AID 1224849; calls by dose curve; note: nearly all actives have a fitted effect of over 15% in size); conditions: ERR reporter cell line, ONE-Glo luciferase, 18 h; at 92.4 µM (top of the series) unless noted
Outline: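 Reporter cells (ERR, NTP source) treated with Tox21 10K compounds 18 h, 37 C. Readout: ONE-Glo luminescence, 30 min RT.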

[19] = qHTS assay to identify small molecule agonists of the hypoxia (HIF-1) signaling pathway - cell viability counter screen (AID 1224844; calls by dose curve; note: nearly all actives have a fitted effect of over 50% in size)
Outline: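 Same wells as the HIF-1 reporter screen; ME-180 cells carrying HRE-bla, 17 hr treatment at 37C; CellTiter-Glo luminescence read after 30 min at room temperature.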

[20] = qHTS assay to identify small molecule antagonists of the constitutive androstane receptor (CAR) signaling pathway - cell viability counter screen (AID 1224837); note: nearly all actives have a fitted effect of over 45% in size
Outline: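 In quantitative HTS format, compounds at 15 concentrations were applied to HepG2 cells double-transfected with hCAR and CYP2B6-2.2kb under 50 nM CITCO stimulation; live-cell protease activity was read after 23 hr via CellTiter-Fluor.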
% is set by controls: 0 for no effect and ±100 for the full control effect.

Thyrotropin receptor (Homo sapiens), sequence (P16473 whole entry, looked up): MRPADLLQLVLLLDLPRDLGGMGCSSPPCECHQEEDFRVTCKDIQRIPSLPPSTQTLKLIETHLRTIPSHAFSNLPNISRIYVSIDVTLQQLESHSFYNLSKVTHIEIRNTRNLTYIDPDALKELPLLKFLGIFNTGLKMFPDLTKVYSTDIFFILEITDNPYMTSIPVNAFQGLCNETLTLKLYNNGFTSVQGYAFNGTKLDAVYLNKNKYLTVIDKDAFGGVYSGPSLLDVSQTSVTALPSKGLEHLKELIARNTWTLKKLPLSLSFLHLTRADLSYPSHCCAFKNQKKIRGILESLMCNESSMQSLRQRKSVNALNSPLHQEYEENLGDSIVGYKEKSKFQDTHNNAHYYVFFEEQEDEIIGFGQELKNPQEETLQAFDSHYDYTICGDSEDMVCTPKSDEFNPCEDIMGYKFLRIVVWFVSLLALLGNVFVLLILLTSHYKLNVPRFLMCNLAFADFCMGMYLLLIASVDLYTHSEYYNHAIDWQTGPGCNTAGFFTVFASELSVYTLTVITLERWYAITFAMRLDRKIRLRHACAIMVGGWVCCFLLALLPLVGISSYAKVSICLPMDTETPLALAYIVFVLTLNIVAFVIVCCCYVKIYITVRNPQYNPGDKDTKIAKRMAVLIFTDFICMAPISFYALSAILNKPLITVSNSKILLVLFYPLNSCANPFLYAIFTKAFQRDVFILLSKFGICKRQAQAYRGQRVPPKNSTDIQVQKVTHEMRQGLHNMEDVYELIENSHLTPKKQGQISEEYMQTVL
Nuclear receptor subfamily 1 group I member 3 (Homo sapiens), sequence (Q14994 whole entry, looked up): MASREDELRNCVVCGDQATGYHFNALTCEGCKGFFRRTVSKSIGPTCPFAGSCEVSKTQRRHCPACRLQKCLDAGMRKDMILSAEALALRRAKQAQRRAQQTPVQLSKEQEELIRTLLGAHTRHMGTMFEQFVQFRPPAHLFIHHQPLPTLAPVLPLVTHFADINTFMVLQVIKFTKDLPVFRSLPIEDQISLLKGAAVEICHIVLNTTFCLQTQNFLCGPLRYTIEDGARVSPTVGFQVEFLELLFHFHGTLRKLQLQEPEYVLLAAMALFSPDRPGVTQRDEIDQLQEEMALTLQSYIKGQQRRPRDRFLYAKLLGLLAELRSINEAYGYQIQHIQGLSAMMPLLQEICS
Luciferin 4-monooxygenase (Photinus pyralis), sequence (P08659 whole entry, looked up): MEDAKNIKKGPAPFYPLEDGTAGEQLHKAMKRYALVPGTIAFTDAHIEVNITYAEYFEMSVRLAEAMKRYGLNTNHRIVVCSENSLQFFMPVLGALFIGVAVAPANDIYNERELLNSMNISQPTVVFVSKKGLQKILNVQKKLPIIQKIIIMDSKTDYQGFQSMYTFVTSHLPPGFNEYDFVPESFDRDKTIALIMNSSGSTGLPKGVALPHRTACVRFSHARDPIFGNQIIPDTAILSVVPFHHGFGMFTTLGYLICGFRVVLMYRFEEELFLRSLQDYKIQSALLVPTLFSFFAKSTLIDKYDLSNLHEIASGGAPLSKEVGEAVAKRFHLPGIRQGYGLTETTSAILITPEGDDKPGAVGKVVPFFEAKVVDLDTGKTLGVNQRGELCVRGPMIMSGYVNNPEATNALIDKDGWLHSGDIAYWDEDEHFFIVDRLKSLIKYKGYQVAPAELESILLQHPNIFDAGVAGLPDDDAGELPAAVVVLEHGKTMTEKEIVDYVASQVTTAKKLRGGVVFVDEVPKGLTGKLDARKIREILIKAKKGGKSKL

O=C(OCCc1ccccc1)c1ccccc1
active: Potency [2] 1 µM
inactive: Potency [1] | Potency [3] | Potency [4] | Potency [5] | Potency [6] | Potency [7] | Potency [8] | Potency [9] | Potency [10] | Potency [11] | Potency [12]

CN(C)CCOC(c1ccccc1)c1ccc(Br)cc1 (configuration not stated)
inactive: Potency [1] | Potency [2] | Potency [3] | Potency [4] | Potency [13] | Potency [14] | Potency [7] | Potency [15] | Potency [8] | Potency [16] | Potency [17] | activity change, positive = activation [18] -2.31% [at 42.5 µM] | Potency [9] | Potency [11] | Potency [12]

Nc1ccc([N+](=O)[O-])c(C(F)(F)F)c1
inactive: Potency [1] | Potency [2] | Potency [3] | Potency [4] | Potency [5] | Potency [6] | Potency [13] | Potency [14] | Potency [7] | Potency [19] | Potency [15] | Potency [8] | Potency [16] | Potency [17] | activity change, positive = activation [18] -17.3% [at 42.5 µM] | Potency [9] | Potency [10] | Potency [11] | Potency [12]

O=C(Nc1ccc(S(=O)(=O)N2CCOCC2)cc1)c1cc(Cl)ccc1NS(=O)(=O)c1ccc(Cl)s1
inactive: Potency [1] | Potency [2] | Potency [3] | Potency [20] | Potency [6] | Potency [13] | Potency [7] | Potency [19] | Potency [8] | Potency [16] | Potency [17] | activity change, positive = activation [18] -2.07% [at 42.5 µM] | Potency [10] | Potency [12]
active: Potency [11] 19 µM

O=C(O)c1ccccc1Cl
inactive: Potency [1] | Potency [2] | Potency [3] | Potency [20] | Potency [6] | Potency [7] | Potency [19] | Potency [15] | Potency [8] | Potency [16] | Potency [9] | Potency [11] | Potency [12]

O=P(O)(OCc1ccccc1)OCc1ccccc1
inactive: Potency [1] | Potency [2] | Potency [3] | Potency [20] | Potency [6] | Potency [7] | Potency [19] | Potency [15] | Potency [8] | Potency [16] | Potency [9] | Potency [10] | Potency [11] | Potency [12]

C[N+](C)(C)CCOC(=O)CCC(=O)OCC[N+](C)(C)C
inactive: Potency [1] | Potency [2] | Potency [3] | Potency [20] | Potency [6] | Potency [7] | Potency [19] | Potency [15] | Potency [16] | Potency [9] | Potency [10] | Potency [11] | Potency [12]

CN(C)c1ccc(CCO)cc1
active: Potency [4] 27.1 µM | Potency [10] 30.7 µM
inactive: Potency [1] | Potency [2] | Potency [3] | Potency [5] | Potency [6] | Potency [7] | Potency [19] | Potency [15] | Potency [8] | Potency [16] | Potency [9] | Potency [11] | Potency [12]

CC(C)CC(=O)C1C(=O)c2ccccc2C1=O
inactive: Potency [2] | Potency [3] | Potency [4] | Potency [7] | Potency [19] | Potency [8] | activity change, positive = activation [18] -53.7% | Potency [9] | Potency [10] | Potency [11] | Potency [12]
active: Potency [1] 38.6 µM | Potency [13] 27.3 µM | Potency [17] 30.6 µM

C=C1[C@H]2CC[C@@H]3[C@H]2C(C)(C)CCC[C@]13C
inactive: Potency [1] | Potency [2] | Potency [3] | Potency [4] | Potency [5] | Potency [19] | Potency [15] | Potency [8] | Potency [16] | Potency [9] | Potency [10] | Potency [11] | Potency [12]

C=CCOC(=O)CCC1CCCCC1
inactive: Potency [1] | Potency [2] | Potency [3] | Potency [4] | Potency [5] | Potency [6] | Potency [13] | Potency [14] | Potency [7] | Potency [19] | Potency [15] | Potency [8] | Potency [16] | Potency [17] | activity change, positive = activation [18] -4.2% | Potency [9] | Potency [10] | Potency [11] | Potency [12]

CCOC(=O)Cc1cccc2ccccc12
active: Potency [5] 30.6 µM
inactive: Potency [1] | Potency [2] | Potency [3] | Potency [4] | Potency [6] | Potency [13] | Potency [15] | Potency [8] | Potency [16] | Potency [17] | activity change, positive = activation [18] -0.505% | Potency [9] | Potency [10] | Potency [11] | Potency [12]

COc1cc2c(cc1OC)C(C(C(=O)N(CCc1ccc(OC)c(OC)c1OC)CCc1ccc(OC)c(OC)c1OC)c1ccccc1)=NCC2 (configuration not stated)
inactive: Potency [2] | Potency [3] | Potency [20] | Potency [14] | Potency [7] | Potency [15] | Potency [8] | Potency [16] | activity change, positive = activation [18] -49.6% [at 42.5 µM] | Potency [11]
active: Potency [1] 23.7 µM | Potency [13] 23.7 µM | Potency [17] 26.6 µM | Potency [10] 3.38 µM
